Measurements as given in PubChem BioAssay (NCI).
This is part of a sample that, as a whole, favours compounds with a hit. Of some 83,000 tested, about 20% had one in any assay.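 In brief: 96-well plates, 48 h treatment, single concentration, percent growth endpoint.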 A number with no mark means an inactive call. Activity calls are given as the source filed them. The calls were made as follows: active = growth percent below 10; inactive = the rest.

Columns and labels:
Experiment in all cases: NCI-60 one-dose screen, 48 h (100 = growth as untreated, 0 = no growth, -100 = all killed)
Conditions in all cases: 10 µM unless noted
SK-MEL-2 melanoma = system: SK-MEL-2 melanoma
EKVX NSCLC = system: EKVX NSCLC
SN12C renal = system: SN12C renal
UO-31 renal = system: UO-31 renal
TK-10 renal = system: TK-10 renal
ACHN renal = system: ACHN renal
CAKI-1 renal = system: CAKI-1 renal
A498 renal = system: A498 renal
CCRF-CEM leukemia = system: CCRF-CEM leukemia
MOLT-4 leukemia = system: MOLT-4 leukemia

Row | Structure (SMILES) | growth (SK-MEL-2 melanoma) | growth (EKVX NSCLC) | growth (SN12C renal) | growth (UO-31 renal) | growth (TK-10 renal) | growth (ACHN renal) | growth (CAKI-1 renal) | growth (A498 renal) | growth (CCRF-CEM leukemia) | growth (MOLT-4 leukemia)
1 | COCCn1cc(-c2nc(-c3cc4cccnc4n3C)cs2)c2cc(OC)ccc21 | 56.3% | 24.8% | 73% | 51% | 19.5% | 64.2% | 74.5% | 46.6% | 28.8% | 48.5%
2 | O=C1CCc2c(sc3[nH]c(=S)n(-c4cc(C(F)(F)F)cc(C(F)(F)F)c4)c(=O)c23)C1 | -31.3% (active) | -8.72% (active) | 8.54% (active) | -57.5% (active) | 2.81% (active) | 3.08% (active) | 0.877% (active) | -18.2% (active) | 1.71% (active) | 11%
3 | C=C(C)[C@@H]1CC[C@]2(C(=O)NC(C)=O)CC[C@]3(C)[C@H](CC[C@@H]4[C@@]5(C)CCCNC(C)(C)[C@@H]5CC[C@]43C)[C@@H]12 | -34.6% (active) | 68.8% | 22.2% | 49.7% | 10.6% | -30.1% (active) | 71.8% | 88.6% | 1.24% (active) | -13.1% (active)
4 | COc1nc2ccccc2cc1/C=[N+](\[O-])c1ccccc1 | 87.8% | 87% | 59.1% | 43.9% | 79.6% | 86.1% | 79.8% | 90.3% | 13.1% | 29.5%
5 | O=C1c2c(c3c4cccnc4[nH]c3c3ccc4ccccc4c23)C(=O)N1O | 91% | 97.7% | 26.5% | 57.6% | 133% | 45% | 47% | 84.7% | 15.3% | 6.42% (active)
6 | O=C1/C(=C/c2ccccc2)COc2ccc(O)cc21 | 104% | 105% | 91.7% | 76.4% | 106% | 101% | 93.5% | 99.5% | 21.5% | 78.6%
7 | COc1cc(/C=C/c2cc(/C=C/c3ccc(O)c(OC)c3)n(C(=O)Nc3ccc(C)cc3C)n2)ccc1O | -27.2% (active) | -14.7% (active) | 0.467% (active) | -38.7% (active) | 15.9% | 5.29% (active) | -36.6% (active) | -14.7% (active) | 1.54% (active) | -20.7% (active)
8 | O=C1C=CC2(O)OC(c3ccccc3)CC(=O)C2=C1O (stereo not given) | 102% | 89.1% | 78.9% | 62.7% | 126% | 97.8% | 86.5% | 96% | 46.1% | 77.8%
9 | COc1cc2c(c(OC)c1OC)C(=O)CC(c1cccc(C(=O)Nc3ccc(Br)cc3)c1)O2 (stereo not given) | 60.3% | 63.5% | 51.1% | 40.3% | 75.2% | 63.9% | 62% | 40.3% | 9.34% (active) | -0.848% (active)
10 | CC(C)(C)CC(C)(C)Nc1c(-c2c(O)c3ccccc3oc2=O)nc2sccn12 | 96.8% | 105% | 93.5% | 83.6% | 90.5% | 99.8% | 92.8% | 118% | 92.2% | 101%
11 | CC1(C)CC(=O)C2=C(C1)OC(C(=O)c1ccccc1)C2c1cccc(Oc2ccccc2)c1 (stereo not given) | 25% | 36.4% | 38.7% | 15.6% | 63.8% | 32.7% | 41.6% | 49.6% | 34.5% | 12.2%
12 | O=c1cc(-c2nccc3c2[nH]c2ccccc23)c2cc(Cl)ccc2o1 | 30.2% | 62.1% | 62.4% | 58.1% | 85.3% | 47.3% | 54.6% | 31.8% | 31.2% | 44.3%
13 | N=C(N)c1ccc(-c2ccc(-c3ccccc3)s2)nc1 | 104% | 88.8% | 82.4% | 79.9% | 106% | 91.5% | 73.6% | 88.3% | 68.9% | 57.3%
14 | COC(=O)c1nc(-c2ccccc2)oc1S(=O)(=O)N1CCN(c2ccc(OC)cc2)CC1 | 106% | 88.2% | 85.4% | 66.1% | 68.1% | 66.4% | 79.3% | 121% | -11.9% (active) | 25.1%
15 | COc1ccccc1/C=C/C1=C(C)CCC(c2ccccc2OC)C1C (stereo not given) | -7.95% (active) | 35% | 28% | 4.1% (active) | 41.1% | 13% | 2.23% (active) | -4.12% (active) | -9.01% (active) | 4.37% (active)
16 | N=C(N)c1ccc(-c2ccc(-c3ccc(Cl)cc3Cl)s2)nc1 | 109% | 93.6% | 81% | 91.3% | 122% | 74.2% | 39.1% | 104% | 39.1% | 13.5%
17 | CC1=C(C(=O)OCc2ccccc2)C(c2ccc3c(c2)OCO3)n2c(nc3ccccc32)N1 (stereo not given) | 47.8% | 64.4% | 47.6% | 51.1% | 65.6% | 38.4% | 34.3% | -10.2% (active) | 24.9% | 37.1%
18 | Nc1nc(N)c2c(n1)NC(c1cccc(Nc3ccnc4cc(C(F)(F)F)ccc34)c1)CC(c1ccc(Cl)cc1)=N2 (stereo not given) | 42.7% | 50.8% | 63.9% | 62.7% | 87.4% | 72.7% | 45.5% | 82% | 19.2% | 7.52% (active)
19 | N#C/C(Sc1nc2sc3c(c2c(=O)n1Cc1ccccc1)CCCC3)=C1/SC=C(c2ccc(Cl)cc2)N1c1ccccc1 | 106% | 106% | 98% | 63.7% | 107% | 92.7% | 91.4% | 120% | 0.897% (active) | 92.3%
20 | O=c1c(Cc2ccc(F)cc2)cc(-c2ccccc2)nn1C/C(=N/O)c1ccccc1 | 36.8% | 29.1% | 17.2% | 30.9% | 63.5% | 40.3% | 47% | 9.7% (active) | 34.6% | 16.1%
21 | CCOc1ccccc1NC(=O)CCC(=O)OC | 121% | 94.3% | 108% | 81.8% | 98.7% | 106% | 92.4% | 100% | 108% | 94.8%
22 | COc1ccc(N/N=C/c2ccc3c(c2)Sc2ccccc2N3C)cc1 | 98% | 65.9% | 79.3% | 42.1% | 114% | 51.6% | 26.2% | 17.5% | 73.6% | 38.8%
23 | COc1ccc(C2=NN(C=O)C(c3ccc(Oc4nc5c(c(=O)n(C)c(=O)n5C)n4C)c(OC)c3)C2)cc1 (stereo not given) | 100% | 91.8% | 53.8% | 74% | 104% | 84.8% | 75.2% | 85.5% | 80.5% | 66.7%
24 | c1ccc(-c2cn3nc(-c4c[nH]c5ccccc45)sc3n2)cc1 | 94.4% | 70.3% | 83% | 46.4% | 105% | 83.3% | 66.1% | 89.9% | 86.4% | 83.9%
25 | COc1ccc(Nc2nc(Nc3cc(C)[nH]n3)c3cc(OC)c(OC)cc3n2)cc1 | -68.6% [20 µM] (active) | -79.5% [20 µM] (active) | -90.4% [20 µM] (active) | -100% [20 µM] (active) | -86.6% [20 µM] (active) | -100% [20 µM] (active) | -100% [20 µM] (active) | -98.7% [20 µM] (active) | -38.9% [20 µM] (active) | -57.1% [20 µM] (active)
26 | Cc1ccc(S(=O)(=O)c2nc(-c3ccccc3)oc2S(C)=O)cc1 (stereo not given) | 50.3% | 55.6% | 40.2% | -80.5% (active) | -94.8% (active) | -99.2% (active) | -98.4% (active) | 75.9% | -41% (active) | -29.5% (active)
27 | COc1ccc(-c2ccc(-c3ccc(C(=N)N)o3)o2)cc1 | 54% | 58.4% | -23.9% (active) | 45.5% | 61.9% | 41.6% | 34.4% | 9.73% (active) | 5.45% (active) | 27.7%
